High-throughput results as filed in PubChem BioAssay.
HP1b chromo inh – HP1-beta chromodomain-methylated histone interaction inhibition; AID 540317; AlphaScreen HP1-beta / biotin-H3K9me3 peptide binding; Potency, µM (doses to about 114 µM), most hits filed as inhibitors; 0.56% of 390,000 active; also: nearly all actives have a fitted effect of over 70% in size
Target sequence (P83916 whole entry, looked up): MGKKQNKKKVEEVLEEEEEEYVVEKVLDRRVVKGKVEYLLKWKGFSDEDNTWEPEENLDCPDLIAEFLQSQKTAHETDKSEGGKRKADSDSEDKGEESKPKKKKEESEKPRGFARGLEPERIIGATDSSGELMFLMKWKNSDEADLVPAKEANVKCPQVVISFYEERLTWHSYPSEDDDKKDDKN
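Compound inhibition of the preformed complex between 50 nM HP1-beta and 50 nM biotinylated H3K9me3 peptide was read by AlphaScreen. Buffer was PBS pH 7.4 with 0.01% Tween-20. Incubations ran 30 min at room temperature, with 10 ug/mL donor/acceptor beads.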
Six1-Eya2 inh – Six1/Eya2 interaction inhibition. AlphaScreen GST-Six1/His-Eya2 binding, biochemical; active compounds read low. activity change, % (test concentration not listed). 0.56% of 360,000 active. AID 651725; in the data active = activity change below about -65%; inconclusive = mostly about -30% to -63%
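Homogeneous AlphaScreen proximity assay pairing GST-Six1 with His-tagged Eya2 (added as 5X mix: 250 nM and 500 nM) in 50 mM Tris pH 8.0, 300 mM NaCl, 1 mM TCEP. Glutathione donor and nickel acceptor beads; 1 h, 37 °C, dark.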
JMJD2A Tudor – inhibitors of human JMJD2A Tudor domain. O75164. AlphaScreen JMJD2A-Tudor / H3K4me3 peptide binding. Potency, µM (top dose mostly 114 µM), usual class: inhibitors. 4.4% of 390,000 active; also: nearly all actives have a fitted effect of over 50% in size
G9a block – G9a (human) methyltransferase inhibition; AID 504332; 8.8% of 350,000 active; G9a H3K9 monomethylation, AlphaScreen, 2 h; Potency, µM (top dose mostly 102 µM), usual class: inhibitors; Q96KQ7; also: nearly all actives have a fitted effect of over 75% in size
Target sequence (Q96KQ7 913-1193 limits assumed): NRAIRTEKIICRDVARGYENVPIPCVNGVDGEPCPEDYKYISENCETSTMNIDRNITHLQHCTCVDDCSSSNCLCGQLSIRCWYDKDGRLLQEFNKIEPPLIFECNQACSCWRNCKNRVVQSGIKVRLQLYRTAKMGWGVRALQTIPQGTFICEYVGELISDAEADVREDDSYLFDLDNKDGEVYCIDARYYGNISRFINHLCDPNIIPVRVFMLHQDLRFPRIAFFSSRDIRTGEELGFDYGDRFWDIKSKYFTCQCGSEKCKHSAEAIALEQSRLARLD
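Methyltransferase reactions run at room temperature for 2 h (20 nM enzyme, 500 nM biotin-H3K9 peptide, 20 uM SAM) after a 15 min compound preincubation; product detected by AlphaScreen beads and anti-H3K9me1 antibody.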
BAZ2B block – BAZ2B (human) inhibition; AID 504333; 4.4% of 360,000 active; AlphaScreen BAZ2B-H3K14Ac peptide displacement; Potency, µM (highest dose often 114 µM), actives largely listed as inhibitors; also: nearly all actives have a fitted effect of over 60% in size
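AlphaScreen luminescence quantifies BAZ2B engagement of H3K14Ac peptide; the protein and biotinylated peptide are both at 50 nM final, buffer PBS pH 7.4 with 0.01% Tween-20, all steps at room temperature.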
CtBP-E1A blk – blocks the CtBP interaction with E1A | activity change, % (test concentration not listed) | AlphaScreen GST-E1A/His-CtBP binding, 1536-well; active compounds read low | 0.49% of 340,000 active; in the data active = activity change below about -65%; inconclusive = mostly about -30% to -63%
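Steps: dispense buffer (Tris pH 8.0, NaCl 300 mM, TCEP 1 mM, BSA, Tween 20); add 5X protein mix (GST-E1A, His-CtBP, 125 nM each); pin 23 nL compound; 2 h at 37 °C, dark; add 5X beads (50 ug/mL); 1 h; read.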
Large screens that a line does not name were inactive; ! = a repeat was not active. In the library only some 10% were active in any assay of this set; here they are far more common. Unless noted, calls follow the shape of the dose curve; as a rule, active = well fitted inhibition curve with a large enough effect; inconclusive = small, poorly fitted or top-dose-only effect; inactive = no such curve, though single readings can be large or run the other way.

CCOC(=O)c1c(-c2ccc(C)cc2)csc1NC(=O)/C(C#N)=C/c1ccc(O)c(OC)c1	BAZ2B block inconclusive
O=C(CSc1cccc2cccnc12)OCC(=O)c1ccc(Br)cc1	none
O=C(O)c1cc(-c2ccco2)nc2ccccc12	HP1b chromo inh 45µM, Six1-Eya2 inh inconclusive, JMJD2A Tudor 25µM, G9a block 28µM, BAZ2B block inconclusive
CCOC(=O)[C@]12CCCC=C1N(Cc1cccc3ccccc13)C(=O)[C@H](CC(=O)N1CCN(C(=O)c3ccco3)CC1)C2	none (no result: HP1b chromo inh, JMJD2A Tudor, G9a block, BAZ2B block)
CN1CCc2nc(SCC(=O)Nc3cccc(F)c3)c(C#N)c(-c3cccs3)c2C1	JMJD2A Tudor inconclusive, BAZ2B block 50µM, CtBP-E1A blk inconclusive (no result: G9a block)
CCN(CC)CCNC(=O)c1cc2c(-c3cccc(OC)c3)nn(C)c2s1	G9a block 79µM!
COC(=O)c1ccc(COc2ccc(/C=N/NC(N)=S)cc2)o1	G9a block 50µM
Cc1ccc(NC(=O)N2CCC(CN3CCCC3)CC2)c(C)c1	none (no result: Six1-Eya2 inh, CtBP-E1A blk)
Cc1ccc(N2CCN(S(=O)(=O)c3ccc(-n4cnnn4)cc3)CC2)c(C)c1	none
CC(C)(C)C1CCc2c(sc(NC(=O)c3cc(C4CC4)on3)c2C#N)C1 (stereo not given)	G9a block 79.4µM
COc1ccc(C(=O)C(OC(=O)CNC(=O)c2ccco2)c2ccccc2)cc1 (stereo not given)	G9a block 50.1µM
Cc1ccc(-c2onc(C)c2C)cc1S(=O)(=O)NC1CCC(C)CC1 (stereo not given)	none (no result: Six1-Eya2 inh, CtBP-E1A blk)
O=C(COc1ccccc1Cl)Nc1cc(-c2ccccc2F)nn1-c1ccccc1	none (no result: Six1-Eya2 inh, CtBP-E1A blk)
O=C(CSc1ccc2nnc(-c3ccncc3)n2n1)Nc1ccc2c(c1)OCO2	G9a block 31.6µM
CC(=O)Nc1ccc(-n2c(CCC(=O)O)ccc2-c2ccc(Br)cc2)cc1	G9a block inconclusive, BAZ2B block inconclusive (no result: Six1-Eya2 inh, CtBP-E1A blk)
Oc1ccc(-c2csc(-c3cccnc3)n2)cc1O	HP1b chromo inh 79.4µM, JMJD2A Tudor 7.08µM, BAZ2B block 44.7µM (no result: G9a block)
COc1ccc(OC)c(/C=N/n2c(-c3n[nH]c4c3CCC4)n[nH]c2=S)c1	JMJD2A Tudor 6.3µM (no result: G9a block)
O=C(/C=C/c1ccccc1)N1CCOCC1	none
CN(C)c1ccc2nc3c(=O)[nH]c(=O)nc-3n(CC(O)C(O)C(O)CO)c2c1 (stereo not given)	HP1b chromo inh inconclusive, G9a block 50µM, BAZ2B block 40µM (no result: CtBP-E1A blk)
COc1ccc(S(=O)(=O)NCc2ccc3c(c2)CCN3C(C)=O)cc1OC	none (no result: Six1-Eya2 inh, CtBP-E1A blk)
CC1CC(C)CN(CC(=O)Nc2cc(S(=O)(=O)N3CCOCC3)ccc2N2CCCC2)C1 (stereo not given)	G9a block inconclusive
CCCCc1ccc(NC(=O)c2cc3c(=O)n4ccccc4nc3s2)cc1	none (no result: Six1-Eya2 inh, CtBP-E1A blk)
CN(CCC1CCOCC1)C(=O)CC1C(=O)NCCN1Cc1c(F)cccc1Cl (stereo not given)	G9a block 39.8µM
O=C1/C(=C\c2ccc(O)cc2)SC(=S)N1c1cccnc1	JMJD2A Tudor inconclusive, G9a block 31.6µM, BAZ2B block inconclusive
O=C(Nc1cc(C(F)(F)F)ccc1N1CCOCC1)c1ccncc1	none (no result: G9a block, BAZ2B block, CtBP-E1A blk)
COc1ccc(C(=O)CSc2nnc(NC(=O)C3CC(=O)N(c4ccccc4)C3)s2)cc1 (stereo not given)	G9a block 45µM
CS(=O)(=O)N1CCCC(C(=O)Nc2ccccc2F)C1 (stereo not given)	none
CC1CC(=O)NN=C1c1cccs1 (stereo not given)	G9a block inconclusive
COCCNCCOc1ccc(C)cc1[N+](=O)[O-]	HP1b chromo inh inconclusive, JMJD2A Tudor 25.1µM, BAZ2B block inconclusive
Cc1ccc(NC(=O)CSc2ccc3nnc(-c4ccccn4)n3n2)cc1	CtBP-E1A blk inconclusive
COc1ccc(CN2CCN(C(=O)c3ccco3)CC2)cc1	none
